M1 PAM – positive allosteric modulators of human M1 muscarinic receptor. CHO-K1 hM1, Fluo-8 calcium fluorescence, ACh EC20; 0% = ACh EC20, 100% = maximal ACh. activation, % at 3 µM. actives 0.088% (n = 360,000); in the data active = activation above about 19%, passing the limit was not always enough
Target sequence (P11229 whole entry, looked up): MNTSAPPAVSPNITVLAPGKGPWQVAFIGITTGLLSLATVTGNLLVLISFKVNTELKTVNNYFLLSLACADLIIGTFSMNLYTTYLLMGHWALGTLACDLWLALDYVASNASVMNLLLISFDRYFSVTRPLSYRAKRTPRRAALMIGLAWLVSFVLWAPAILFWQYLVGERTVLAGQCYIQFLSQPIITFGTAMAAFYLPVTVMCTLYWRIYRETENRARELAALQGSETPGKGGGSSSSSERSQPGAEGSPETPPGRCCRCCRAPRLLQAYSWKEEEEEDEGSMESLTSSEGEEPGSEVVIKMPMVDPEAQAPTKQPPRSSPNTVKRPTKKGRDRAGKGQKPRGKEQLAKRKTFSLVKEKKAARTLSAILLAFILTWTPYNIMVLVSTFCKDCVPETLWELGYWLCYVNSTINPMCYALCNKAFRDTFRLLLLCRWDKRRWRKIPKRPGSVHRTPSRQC
CHO-K1 Ca antag – M1 antagonist counterscreen hit in parental CHO-K1 cells; ATP-induced calcium, Fluo-8 fluorescence; inhibition, % at 3 µM; actives 0.6% (n = 360,000);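 active = inhibition above a per-plate cutoff, the plate's mean sample inhibition plus 3 SD, cut at about 24% in these data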
M1 ag – human M1 muscarinic receptor agonism; P11229; AID 588814; CHO-K1 hM1, Fluo-8 calcium fluorescence, agonist mode; 0% DMSO, 100% acetylcholine EC100; actives 0.33% (n = 360,000); activation, % at 3 µM;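 active = activation above the run's mean compound activation plus 3 SD, cut at about 16% in these data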;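 also: peak over basal fluorescence ratio within a 140 s kinetic read after compound addition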
M1 ag parental – M1 agonist counterscreen hit in parental CHO-K1 cells. Fluo-8 calcium fluorescence; scaled to maximal ATP response, vehicle zero. activation, % at 3 µM. actives 0.48% (n = 360,000). AID 602248; in the data active = activation above about 15%;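 also: untransfected CHO-K1 host cells lacking M1 receptor as counterscreen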
CHRM1 antagonist – human CHRM1 antagonism. actives 1.3% (n = 360,000). CHO-K1 hM1, Fluo-8 calcium fluorescence, ACh EC80 antagonist. P11229. inhibition, % at 3 µM;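 active = percent inhibition above its own plate's cutoff, namely the mean of that plate's compound wells plus 3 SD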;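 also: peak over basal fluorescence ratio during 140 s after agonist addition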
M1 PAM parental – nonselective activator or artifact in parental CHO-K1 calcium assay; ATP EC20, Fluo-8 calcium fluorescence; 0% at ATP EC20, 100% at ATP max; activation, % at 3 µM; actives 0.02% (n = 360,000); AID 602247;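 active = activation above the run cutoff, the mean activation of all test compounds plus 3 SD, cut at about 40% in these data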;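 also: peak over basal fluorescence ratio in a 140 s read after ATP addition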
Large screens that a line does not name were inactive. Most compounds without a hit are left out; they make up all but 2.3% or so of the library.

CCCc1cc(N2CCCC(C(=O)NCc3ccc4c(c3)OCO4)C2)n2ncnc2n1 (stereo not given)	M1 PAM 28
CN(c1ccccc1)S(=O)(=O)c1ccc(C(=O)Nc2cccc(S(=O)(=O)N3CCOCC3)c2)cc1	none
O=C(c1ccc2c(c1)OCO2)C1CCCN(Cc2c(F)ccc(F)c2F)C1 (stereo not given)	CHRM1 antagonist 87.8
O=C(NC1CCCCC1)N1CCN(c2ccc(Cl)cc2)CC1	none
CSc1nc(N)nc(SCC(=O)Nc2cccc(F)c2)c1C#N	CHRM1 antagonist 24
COc1ccc(CNCCC(c2ccccc2)c2ccc3c(c2)OCO3)cc1 (stereo not given)	M1 ag parental 28.4
CCOC(=O)C1CCCN(C(=O)Cn2sc3nc(C)cc(C)c3c2=O)C1 (stereo not given)	M1 ag 22
O=C(CSc1nccc(=O)[nH]1)Nc1cccc2ccccc12	none
c1ccc(COc2ccc(OCCCNC3CCCC3)cc2)cc1	CHRM1 antagonist 29
CCOC(=O)N1CCC(N2Cc3cccc(C(=O)NC(C)c4ccc5c(c4)OCCO5)c3C2=O)CC1 (stereo not given)	CHO-K1 Ca antag 42
NC(=O)c1sc2nc3c(cc2c1N)CCCCCC3	none
CCO[C@H]1OC(C(=O)NCc2ccccc2)=C[C@@H](c2ccc(C(F)(F)F)cc2)[C@@H]1CCCO	none
Cn1cnc2c1c(=O)n(CC(O)CO)c(=O)n2C (stereo not given)	CHRM1 antagonist 29
CC(C)Cn1c(N)c(C(=O)COC(=O)CC23CC4CC(CC(C4)C2)C3)c(=O)n(C)c1=O	CHRM1 antagonist 33
Cc1ccc(C2NC(=O)c3ccccc3O2)cc1 (stereo not given)	M1 ag parental 19
CSc1cccc(NC(=O)C2CCCN(c3ncnc4c3nc3n4CCCCC3)C2)c1 (stereo not given)	none
CC1=NN(c2ccccc2)C(c2ccco2)C1 (stereo not given)	none
CCCn1cc(SCC(=O)Nc2cc(C)on2)c2ccccc21	none
COc1ccc2[nH]c3c(NCCCOC(C)C)ncnc3c2c1	none
CSc1ccc(CN(C)C(=O)C23CC4CC(CC(Cl)(C4)C2)C3)cc1	none
CCc1nc2ccc(C(=O)NCc3ccccc3OC)cn2c1N(CC)CCOC	none
O=C(NNC(=S)NC(=O)c1ccc(Br)cc1)c1ccc([N+](=O)[O-])cc1	M1 ag 46.6
Cc1cc(C)c(OCC(=O)Nc2ccccc2N2CCCCC2)c(C)c1	none
CC(=O)N1CCc2cc(Br)cc(S(=O)(=O)N3CCN(C(=O)c4ccco4)CC3)c21	CHO-K1 Ca antag 24
CC1Oc2ccc(C#N)cc2N(Cc2ccccc2OC(F)(F)F)C1=O (stereo not given)	none
OCCCNCc1ccc(N(c2ccccc2)c2ccccc2)cc1	CHRM1 antagonist 71
CN1CCCN(C(=O)CC(c2ccccc2)c2ccccc2)CC1	CHRM1 antagonist 99
COC(=O)C1CCN(C(=O)C(C)Oc2ccc(Cl)cc2Cl)CC1 (stereo not given)	none
O=C(c1ccccc1)c1ccc(OCCOCCN2CCN(Cc3ccccc3)CC2)cc1	CHRM1 antagonist 87.3
Fc1ccc(-[n+]2nc(Nc3ccccc3)sc2-c2c3ccccc3cc3ccccc23)cc1	M1 ag 19
CC1Sc2ccc(S(=O)(=O)N3CCC(C(=O)NCC(C)c4ccccc4)CC3)cc2NC1=O (stereo not given)	M1 ag parental 15, CHRM1 antagonist 46
CCOC(=O)N1CCC(NC(=O)C2CCCN(Cc3nc(-c4cccc(Cl)c4)oc3C)C2)CC1 (stereo not given)	CHO-K1 Ca antag 30, CHRM1 antagonist 37
Cc1ccnc(SCCn2c(N3CCOCC3)nc3c2c(=O)[nH]c(=O)n3C)n1	none
COc1ccc(CCC(=O)OCC(=O)N(CC(C)C)c2c(N)n(Cc3ccccc3)c(=O)[nH]c2=O)cc1	none
O=C(c1ccc(Br)c(S(=O)(=O)N2CCOCC2)c1)N1CCN(C/C=C/c2ccccc2)CC1	CHRM1 antagonist 69.9
COc1ccc(Nc2ccnc3ccccc23)cc1	M1 ag 25
CCCCNC(=O)C1(C)CCN1C(=O)c1oc2ccccc2c1C (stereo not given)	none
Cc1cc(=O)n2nc(N3CCCC(C(=O)NCc4cccc(Br)c4)C3)sc2n1 (stereo not given)	none
COc1ccc2ccccc2c1CNC(C)c1ccccc1 (stereo not given)	none
N#C/C(C(=O)Oc1ccccc1)=C1/Nc2ccccc2-c2ccccc21	none
CC(C)/C=C/C(=O)N1CCCC(N2CCN(c3ccccc3F)CC2)C1 (stereo not given)	none
CCOC(=O)C1(CC2CCCCO2)CCN(Cc2cc3ccccc3[nH]2)CC1 (stereo not given)	M1 ag 62.2, M1 ag parental 57.1, CHRM1 antagonist 28.6
CCc1ccccc1NC(=O)N1C2CCCC1CC(NC(=O)C(C)(C)C)C2 (stereo not given)	CHRM1 antagonist 48
CC(C)(C)C1CCC(N2CCN(c3ccccc3)CC2)CC1 (stereo not given)	none
CC(C)Cn1c(N)c(C(=O)COC(=O)COc2cccc(C(F)(F)F)c2)c(=O)n(C)c1=O	M1 ag parental 15, CHRM1 antagonist 32
C#CCNC(=O)C[C@@H]1C[C@@]2(C(=O)OCC)CCCC=C2N(CCCCCCCC)C1=O	none (no result: M1 PAM, M1 ag, CHRM1 antagonist)
Cc1c(C(=O)NN)[nH]c2ccc([N+](=O)[O-])cc12	M1 ag parental 25.8
CC(=O)OC1(C(C)=O)CCC2C3CC(Cl)C4=CC(=O)CCC4(C)C3CCC21C (stereo not given)	none
Cc1nc(N)nc(N)c1-c1ccc(Cl)c(Cl)c1	CHRM1 antagonist 46
COc1cccc(C2NC(=O)NC(C)=C2C(=O)OCC2CCCCC2)c1 (stereo not given)	none
O=C1CN(C(=O)c2cc3ccccc3oc2=O)C(c2ccc(F)cc2)c2cc(F)ccc2N1 (stereo not given)	CHO-K1 Ca antag 25.4
O=C(c1ccccc1)c1ccc(OCCCN2CCCCC2)cc1	CHRM1 antagonist 34
CCOC(=O)C1=C[C@@H](C(C)C)N(S(=O)(=O)c2ccc([N+](=O)[O-])cc2)[C@H]1c1ccccc1	CHRM1 antagonist 58
O=C(Nc1cccc(NC(=O)c2ccc(F)cc2)c1)c1ccc(F)cc1	none
O=C(Nc1nnc(C(F)(F)F)s1)c1ccc(Br)s1	CHRM1 antagonist 28
CC1CCCC(NC(=O)/C=C/c2c(F)cccc2Cl)C1C (stereo not given)	none
CC(C)N(C(=S)NCc1ccccc1)c1ccccc1	none
CCOC(=O)c1sc(N)nc1C(F)(F)F	none
O=C(Nc1cccc(F)c1)C1CCN(c2nnnn2-c2ccccc2)CC1	CHO-K1 Ca antag 28
Cn1c(Oc2ccc(Cl)cc2)c(C=O)c2ccccc21	CHO-K1 Ca antag 27.3
CC(C)(C)OC(=O)N1CCC[C@@H]1C(=O)NCc1ccccc1Cl	none (no result: M1 PAM, M1 ag, CHRM1 antagonist)
S=C(NCCc1ccccc1)Nc1ccccc1Cl	none
O=C1CCCC2=C1C1c3ccccc3C(=O)N1c1ccc(C(=O)c3ccccc3)cc1N2 (stereo not given)	CHO-K1 Ca antag 24.2
Fc1ccc(-c2nc3ccccn3c2NCc2ccc3c(c2)OCO3)cc1	CHO-K1 Ca antag 26
COC(=O)C1=C(N)Oc2cc(C)n(Cc3cccnc3)c(=O)c2C1c1ccccc1OC (stereo not given)	CHO-K1 Ca antag 26
